From PubChem
Sampled rows, rich in hits. Any-hit rate of the full collection: about 27%.
CYP2C19 act – activators of human cytochrome P450 2C19; P33261; recombinant CYP2C19, luciferin-H EGE luminescence; stronger effect = higher value; 0 = fully inhibited enzyme, 1 = untreated enzyme; activation factor at 5 µM; 96,000 tested, under 10 active; AID 1025;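 active = activation factor of at least 2 at 5 µM in the primary screen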;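 note: 0 = wells with 2.5 mM tranylcypromine and 1 = vehicle-only wells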
CYP2C9 inhib – blocks human cytochrome P450 2C9 | CYP2C9 Supersomes, luciferin-H conversion, luminescence | inhibition, % at 5 µM | 96,000 tested, 20% active | AID 777;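 active = blocking of liver enzyme CYP2C9 beyond about 50% at 5 µM, limit read from the data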
Target sequence (P11712 whole entry, looked up): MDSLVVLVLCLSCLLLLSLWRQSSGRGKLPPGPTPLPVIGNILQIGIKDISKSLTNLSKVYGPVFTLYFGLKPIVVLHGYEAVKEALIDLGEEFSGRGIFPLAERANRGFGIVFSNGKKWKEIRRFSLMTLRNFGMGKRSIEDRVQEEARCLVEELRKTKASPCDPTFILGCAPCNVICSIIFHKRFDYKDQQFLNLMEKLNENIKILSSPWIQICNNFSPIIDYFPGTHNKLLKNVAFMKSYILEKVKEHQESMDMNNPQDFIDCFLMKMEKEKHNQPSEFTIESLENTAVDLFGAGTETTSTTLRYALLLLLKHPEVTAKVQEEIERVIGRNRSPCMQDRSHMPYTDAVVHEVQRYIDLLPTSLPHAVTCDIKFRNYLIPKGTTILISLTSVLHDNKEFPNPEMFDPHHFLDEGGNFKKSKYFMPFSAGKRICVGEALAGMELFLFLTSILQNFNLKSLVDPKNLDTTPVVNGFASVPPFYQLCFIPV
CYP2C19 inh – blocks human cytochrome P450 2C19. CYP2C19 Supersomes, luciferin-H EGE luminescence, 30 min. inhibition, % at 5 µM. 96,000 tested, 21% active. AID 778;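 active = CYP2C19 inhibition above a set limit at 5 µM in the primary screen, cut at about 50% in these data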;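 note: plate controls were negative control wells for no effect and 2.5 mM tranylcypromine positive control for full effect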
CYP2C9 activ – activators of human CYP2C9; 96,000 tested, 1.4% active; recombinant CYP2C9, luciferin-H conversion, luminescence; stronger effect = higher value; factor 1 = untreated enzyme, 0 = blocked; P11712; activation factor at 5 µM;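 active = activation factor of 2 or more for CYP2C9 at a 5 µM dose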;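 note: 0 = sulfaphenazole-blocked wells and 1 = vehicle-only wells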
sEH inhibitor – inhibitors of human soluble epoxide hydrolase; P34913; recombinant human sEH enzymatic activity assay; inhibition, % at 2 µM; 91,000 tested, 0.34% active; AID 707; in the data active = inhibition above about 80%
sEH activator – activators of human soluble epoxide hydrolase | P34913 | purified human sEH enzymatic activity, activator screen | activation, % at 2 µM | 91,000 tested, 0.04% active; in the data active = activation above about 37%
Starred values were filed as active, the others as inactive.

Results for O=C(NC1CCCC1)c1nc2c(nnn2Cc2cccc(Cl)c2)c(=O)[nH]1 ?
CYP2C19 act: 0.9; CYP2C9 inhib: 0; CYP2C19 inh: 8; CYP2C9 activ: 1

Results for Cc1ccc(C)n1-c1cc(S(=O)(=O)N2CCOCC2)ccc1N1CCCC1 ?
CYP2C19 act: 0.8; CYP2C9 inhib: 46; CYP2C19 inh: 19; CYP2C9 activ: 0.5; sEH inhibitor: -8; sEH activator: 8

How did O=C(/C=C/c1cccc(Cl)c1)Nc1ccncc1 do in these assays?
CYP2C19 act: 0; CYP2C9 inhib: 99*; CYP2C19 inh: 99*; CYP2C9 activ: 0; sEH inhibitor: -9; sEH activator: 8

What do the screens show for `COc1ccccc1COCC(O)CNCC1(N2CCCCC2)CCCCC1` (stereo unspecified)?
CYP2C19 act: 1; CYP2C9 inhib: 5; CYP2C19 inh: 1; CYP2C9 activ: 1; sEH inhibitor: 6; sEH activator: -9

Results for COC(=O)c1ccccc1NC(=O)CSc1nnc(CNS(=O)(=O)c2ccc(C)cc2)n1C ?
CYP2C19 act: 0.5; CYP2C9 inhib: 94*; CYP2C19 inh: 52*; CYP2C9 activ: 0.1; sEH inhibitor: 3; sEH activator: -3

Results for COC(=O)c1ccccc1NC(=O)n1cc(C)cn1 ?
CYP2C19 act: 1; CYP2C9 inhib: 6; CYP2C19 inh: 2; CYP2C9 activ: 0.9

What do the screens show for `CCN(CC)c1ccc(C(=O)OCC(=O)NCC2CCCO2)cc1` (stereo unspecified)?
CYP2C19 act: 0.6; CYP2C9 inhib: 26; CYP2C19 inh: 41; CYP2C9 activ: 0.7; sEH inhibitor: 0; sEH activator: 0

What do the screens show for `CC(C)CCn1nc(C(=O)OC(C)C(=O)NC(N)=O)c2ccccc2c1=O` (stereo unspecified)?
CYP2C19 act: 0.6; CYP2C9 inhib: 67*; CYP2C19 inh: 37; CYP2C9 activ: 0.3; sEH inhibitor: 1; sEH activator: 2

How did CCOC(=O)c1ccc(N2C(=O)CC(N3CCC(C(N)=O)(N4CCCCC4)CC3)C2=O)cc1 (stereo unspecified) do in these assays?
sEH inhibitor: 0; sEH activator: -2

What do the screens show for `O=C(C1CC1)N1CCc2cc(S(=O)(=O)NCC3COc4ccccc4O3)ccc21` (stereo unspecified)?
CYP2C19 act: 0.3; CYP2C9 inhib: 52*; CYP2C19 inh: 72*; CYP2C9 activ: 0.5

How did COC(=O)c1ccc(C2C(Oc3ccc(OC)cc3)C(=O)N2CCc2ccc(F)cc2)cc1 (stereo unspecified) do in these assays?
CYP2C19 act: 0.4; CYP2C9 inhib: 25; CYP2C19 inh: 56*; CYP2C9 activ: 0.7; sEH inhibitor: 17; sEH activator: -14

What do the screens show for `O=C1C2C3C=CC(C3)C2C(=O)N1/N=C/c1cc(Br)cc([N+](=O)[O-])c1O` (stereo unspecified)?
CYP2C19 act: 1.1; CYP2C9 inhib: 41; CYP2C19 inh: -6; CYP2C9 activ: 0.6; sEH inhibitor: -4; sEH activator: 4

How did COc1ccc(CN2CCC(=O)NC2=O)cc1 do in these assays?
CYP2C19 act: 0.6; CYP2C9 inhib: -2; CYP2C19 inh: 44; CYP2C9 activ: 1; sEH inhibitor: -4; sEH activator: 6

What do the screens show for `CCS(=O)(=O)C(=C1NCCO1)S(=O)(=O)CC`?
CYP2C19 act: 1.1; CYP2C9 inhib: -14; CYP2C19 inh: -9; CYP2C9 activ: 1.1; sEH inhibitor: 6; sEH activator: -5

Results for CC1CCCN(S(=O)(=O)c2ccc(NC(=O)CCN3C(=O)c4ccccc4C3=O)cc2)C1 (stereo unspecified) ?
CYP2C19 act: 1; CYP2C9 inhib: 45; CYP2C19 inh: 4; CYP2C9 activ: 0.5; sEH inhibitor: 36; sEH activator: -36

How did CC(=O)OC(C)(C)C#CCN1CCCC1 do in these assays?
CYP2C19 act: 1.1; CYP2C9 inhib: -11; CYP2C19 inh: -10; CYP2C9 activ: 1.1; sEH inhibitor: 13; sEH activator: -13

How did O=C(NCCc1c[nH]c2ccccc12)Nc1cccc2ccccc12 do in these assays?
CYP2C19 act: 0.1; CYP2C9 inhib: -62; CYP2C19 inh: 86*; CYP2C9 activ: 1.6; sEH inhibitor: 44; sEH activator: -45

Results for CC/C(C)=N\N=C\c1c(O)n(CC)c2cc(C3=NNC(=O)CC3)ccc12 ?
sEH inhibitor: 8; sEH activator: -8

What do the screens show for `CCOC(=O)c1cccc(NC(=O)CN2CCN(c3ccc(OC)cc3)CC2)c1`?
CYP2C19 act: 0.5; CYP2C9 inhib: 73*; CYP2C19 inh: 54*; CYP2C9 activ: 0.3; sEH inhibitor: 8; sEH activator: -7

Results for CNCc1ccccc1OCC(=O)Nc1ccccc1OC ?
CYP2C19 act: 0.4; CYP2C9 inhib: -36; CYP2C19 inh: 64*; CYP2C9 activ: 1.4; sEH inhibitor: -2; sEH activator: 2

How did Cc1ccc(Cn2nnc3c(=O)[nH]c(C4CCN(S(=O)(=O)c5ccc(C)cc5)CC4)nc32)cc1 do in these assays?
CYP2C19 act: 0.2; CYP2C9 inhib: 98*; CYP2C19 inh: 78*; CYP2C9 activ: 0; sEH inhibitor: -11; sEH activator: 13

Results for Cc1cc(C(=O)N2CCN(c3cccc(Cl)c3)CC2)c(C)o1 ?
CYP2C19 act: 0.6; CYP2C9 inhib: 60*; CYP2C19 inh: 42; CYP2C9 activ: 0.4; sEH inhibitor: 10; sEH activator: -10

How did O=C(c1noc2c1CCc1ccccc1-2)N1CCCc2ccccc21 do in these assays?
CYP2C19 act: 0.5; CYP2C9 inhib: -45; CYP2C19 inh: 52*; CYP2C9 activ: 1.5

Results for O=C(CSCC(=O)N1CCOCC1)Nc1ccccc1 ?
CYP2C19 act: 0.4; CYP2C9 inhib: -5; CYP2C19 inh: 57*; CYP2C9 activ: 1.1; sEH inhibitor: 3; sEH activator: -2

Results for Cc1cccc(-c2noc(CCCOc3ccc(Cl)cc3Cl)n2)c1 ?
CYP2C19 act: 0.7; CYP2C9 inhib: 39; CYP2C19 inh: 30; CYP2C9 activ: 0.6; sEH inhibitor: 2; sEH activator: -3

How did COC(=O)c1cc(NC(=O)Nc2ccccc2OC)cc(C(=O)OC)c1 do in these assays?
CYP2C19 act: 0.9; CYP2C9 inhib: 18; CYP2C19 inh: 14; CYP2C9 activ: 0.8; sEH inhibitor: 15; sEH activator: -13

Results for Cc1ccc(C2N(c3ccc(F)cc3)C(=O)C3CCCN32)cc1 (stereo unspecified) ?
CYP2C19 act: 0.5; CYP2C9 inhib: 32; CYP2C19 inh: 50*; CYP2C9 activ: 0.7; sEH inhibitor: -10; sEH activator: 10

What do the screens show for `Fc1ccccc1-c1nc(-c2ccccc2)no1`?
sEH inhibitor: -20; sEH activator: 18

How did Cc1ccc(NC(=O)CN(c2ccc3c(c2)OCO3)S(=O)(=O)c2c(C)n[nH]c2C)cc1 do in these assays?
sEH inhibitor: 0; sEH activator: -1
